Experimental data: the supplement of paper PMC6522484
± gives the standard deviation of the averaged measurements.

Assays:
DLD1 [1] = assay: cell viability (CellTiter-Glo) relative to plate median (fraction of plate median); higher = more viable cells; details: 5 µM; treatment time 24 h; reporter: 7TFP
How it was run: (§1)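 For this screen, colorectal cancer cell lines carrying stable lentiviral TCF/Wnt firefly luciferase reporters, either 7TFP or TCF4/Wnt, were seeded into 384-well plates. A day's wait of 24 h preceded addition of library compounds at a final 5 µM, which stayed on the cells for 24 h. Firefly luciferase or CellTiterGlo luminescence, read on parallel plates, was normalised to the plate median per well, and the reported value is the mean of two independent replicates.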

HCT116 = assay: as above; details: 5 µM; treatment time 24 h; reporter: TCF4/Wnt
How it was run: as §1

SW480 [2] = assay: as above; details: 5 µM; treatment time 24 h; reporter: 7TFP
How it was run: as §1

DLD1 [3] = assay: TCF/Wnt firefly luciferase reporter signal relative to plate median (fraction of plate median); higher = higher Wnt reporter signal; details: 5 µM; treatment time 24 h; reporter: 7TFP
How it was run: as §1

SW480 [4] = assay: as above; details: 5 µM; treatment time 24 h; reporter: 7TFP
How it was run: as §1

| Structure (SMILES) | cell viability (DLD1 [1]) | cell viability (HCT116) | cell viability (SW480 [2]) | TCF/Wnt firefly luciferase reporter signal (DLD1 [3]) | TCF/Wnt firefly luciferase reporter signal (SW480 [4]) |
| --- | --- | --- | --- | --- | --- |
| CO/N=C(\C(=O)N[C@@H]1C(=O)N2C(C(=O)O)=C(COC(C)=O)CS[C@H]12)c1csc(N)n1 | 1.03 ± 0.035 | 1.07 | 0.969 ± 0.031 | 1.01 ± 0.11 | 0.856 ± 0.074 |
| C=C1C(N)CC2CC1C2(C)C (stereo not drawn) [3-AMINO-beta-PINENE] | 0.974 ± 0.093 | 0.9965 ± 0.005 | 0.918 ± 0.024 | 0.893 ± 0.0071 | 0.888 ± 0.016 |
| COC(=O)C1=CO[C@@H](O[C@@H]2O[C@H](CO)[C@@H](O)[C@H](O)[C@H]2O)[C@@H]2[C@@H](C)[C@@H](O)C[C@H]12 | 1.045 ± 0.0071 | 1.02 ± 0.047 | 1.06 ± 0.035 | 1.01 ± 0.016 | 1.09 ± 0.064 |
| Cc1c(N(C)C)c(=O)n(-c2ccccc2)n1C | 0.898 ± 0.025 | 0.981 ± 0.13 | 0.991 ± 0.069 | 1.1 ± 0.028 | 0.821 ± 0.057 |
| CC(C)=CCC[C@@H](C)[C@@H]1CC[C@]2(C)C3=C(CC[C@@]12C)[C@@]1(C)CC[C@H](O)C(C)(C)[C@@H]1CC3 | 1.015 ± 0.0071 | 0.995 ± 0.021 | 0.989 ± 0.016 | 0.918 ± 0.23 | 1.02 ± 0.085 |
| COc1cccc2c(C)cc(=O)[nH]c12 | 1.05 ± 0.15 | 1.07 ± 0.11 | 1.02 ± 0.09 | 1.05 ± 0.064 | 1.11 ± 0.085 |
| CC(=O)[C@H]1CC[C@H]2[C@@H]3CCC4=CC(=O)CC[C@]4(C)[C@H]3CC[C@]12C | 1.01 ± 0.078 | 1.02 ± 0.12 | 0.992 ± 0.025 | 0.979 ± 0.03 | 1.04 ± 0.028 |
| CC(C)=CCc1c(O)cc2occ(-c3ccc4c(c3)OCO4)c(=O)c2c1O | 1 ± 0.12 | 1.05 ± 0.071 | 0.972 ± 0.018 | 1.02 ± 0.1 | 0.902 ± 0.45 |
| Cc1cc(NC(=O)C2=C(O)c3ccccc3S(=O)(=O)N2C)no1 | 1.04 ± 0.064 | 0.88 ± 0.036 | 1.004 ± 0.0085 | 0.945 ± 0.15 | 0.993 ± 0.18 |
| CCCCNc1ccc(C(=O)OCCN(C)C)cc1 | 1.04 ± 0.042 | 1.12 ± 0.085 | 1.02 ± 0.035 | 1.1 ± 0.035 | 0.973 ± 0.0085 |
| CC(C)c1ncc(Cc2ccccc2)[nH]c1=O [Phevalin] | 1.14 ± 0.22 | 1.07 ± 0.014 | 1.004 ± 0.0078 | 0.982 ± 0.019 | 0.922 ± 0.12 |
| Cc1c(C)c2c(c(C)c1O)CCC(C)(COc1ccc(CC3SC(=O)NC3=O)cc1)O2 (stereo not given) | 1.05 ± 0.085 | 1.04 ± 0.071 | 1.06 ± 0.021 | 0.942 ± 0.11 | 1.04 ± 0.021 |
| NC(=O)C(c1ccccc1)(c1ccccc1)[C@@H]1CCN(CCc2ccc3c(c2)CCO3)C1 | 0.873 ± 0.067 | 0.983 ± 0.0042 | 0.947 ± 0.03 | 1.03 ± 0.094 | 1.005 ± 0.0071 |
| C=C1c2c(Cl)ccc(O)c2C(=O)C2=C(O)[C@]3(O)C(=O)C(C(N)=O)=C(O)[C@@H](N(C)C)[C@@H]3[C@@H](O)[C@H]12.O=C(O)c1cc(S(=O)(=O)O)ccc1O | 1.05 ± 0.021 | 1.02 ± 0.042 | 1.005 ± 0.0071 | 1.05 ± 0.25 | 0.893 ± 0.062 |
| C[C@H]1C[C@@H]2[C@H]([C@@H](O)C[C@@]3(C)[C@H]2CC[C@]3(O)C(=O)CO)[C@@]2(C)C=CC(=O)C=C12 | 1.01 ± 0.029 | 1.02 ± 0.056 | 1.04 ± 0.014 | 0.9235 ± 0.005 | 1.02 ± 0.062 |
| CN(C)CCc1c[nH]c2ccc(CS(=O)(=O)N3CCCC3)cc12 | 0.875 ± 0.04 | 0.929 ± 0.088 | 0.999 ± 0.086 | 1.17 ± 0.035 | 1.06 ± 0.088 |
| O=c1oc(CO)c(CO)c2cccc(O)c12 [8-hydroxy-3,4-bis-(hydroxymethyl)-isocumarin] | 0.91 ± 0.03 | 0.981 ± 0.098 | 0.967 ± 0.038 | 1.09 ± 0.092 | 1.05 ± 0.057 |

| Structure (SMILES) | cell viability (DLD1 [1]) | cell viability (HCT116) | cell viability (SW480 [2]) | TCF/Wnt firefly luciferase reporter signal (DLD1 [3]) | TCF/Wnt firefly luciferase reporter signal (SW480 [4]) |
| --- | --- | --- | --- | --- | --- |
| COc1cc(/C=C/C(=O)CC(=O)/C=C/c2ccc(O)c(OC)c2)ccc1O | 1.02 ± 0.061 | 1.02 ± 0.093 | 1.05 ± 0.014 | 1.13 ± 0.14 | 0.982 ± 0.14 |
| CCOC(=O)Nc1nc2ccccc2[nH]1 | 1.03 ± 0.028 | 0.887 ± 0.016 | 1.06 ± 0.035 | 0.971 ± 0.056 | 0.959 ± 0.0057 |
| C=CCCCCCCCCC(=O)[O-].C=CCCCCCCCCC(=O)[O-].[Zn+2] | 0.996 ± 0.049 | 0.903 ± 0.011 | 0.964 ± 0.023 | 0.94 ± 0.24 | 0.968 ± 0.041 |
| CC12CCC(CC1=O)C2(C)C (stereo not given) | 0.974 ± 0.037 | 0.941 ± 0.2 | 1.04 ± 0.05 | 1.02 ± 0.061 | 0.969 ± 0.14 |
| Nc1c2c(nc3ccccc13)CCCC2 | 1.04 | 0.997 ± 0.018 | 0.946 ± 0.014 | 0.999 ± 0.016 | 0.943 ± 0.015 |
| O=S(=O)(O)CCS | 1.01 ± 0.058 | 1.06 ± 0.014 | 1.02 ± 0.054 | 1.01 ± 0.19 | 1.1 ± 0.028 |
| CCCCCCCCCCCCCCCC(=O)OC[C@@H](NC(=O)C(Cl)Cl)[C@H](O)c1ccc([N+](=O)[O-])cc1 | 0.96 ± 0.0042 | 0.996 ± 0.02 | 1.01 | 0.971 ± 0.028 | 1.02 ± 0.052 |
| C=C1CC[C@H](O)C/C1=C/C=C1\CCC[C@]2(C)[C@@H]([C@H](C)CCCC(C)C)CC[C@@H]12 | 1.025 ± 0.0071 | 0.969 ± 0.044 | 0.97 ± 0.057 | 0.84 ± 0.04 | 0.882 ± 0.054 |
| CC1(C)Oc2ccc3ccc(=O)oc3c2CC1O (stereo not given) | 0.993 ± 0.011 | 1.01 ± 0.042 | 1.07 ± 0.021 | 0.996 ± 0.19 | 0.791 ± 0.089 |
| C[C@](N)(Cc1ccc(O)cc1)C(=O)O [alpha-METHYL-L-TYROSINE] | 1.08 ± 0.11 | 1.07 ± 0.078 | 0.944 ± 0.016 | 0.896 ± 0.02 | 0.974 ± 0.11 |
| COc1cc2c(cc1OC)-c1c(oc3cc(O)cc(O)c3c1=O)CO2 | 0.988 ± 0.12 | 0.972 ± 0.096 | 0.972 ± 0.0042 | 1.22 ± 0.05 | 1.03 ± 0.035 |
| NC(=O)NCCC[C@H](N)C(=O)O | 1 ± 0.12 | 1 ± 0.051 | 1.015 ± 0.0071 | 0.944 ± 0.043 | 0.864 ± 0.083 |
| O=C1CCC(N2C(=O)c3ccccc3C2=O)C(=O)N1 (stereo not given) | 0.939 ± 0.1 | 0.972 ± 0.04 | 0.953 ± 0.03 | 1.23 ± 0.16 | 0.887 ± 0.018 |
| Oc1ccc(/C=C/c2cc(O)cc(O)c2)cc1 | 0.995 ± 0.022 | 1.05 ± 0.042 | 1.03 ± 0.098 | 1.05 ± 0.05 | 0.891 ± 0.059 |
| CC(=O)Oc1c(C)c(C)c2c(c1C)CCC(C)(CCCC(C)CCCC(C)CCCC(C)C)O2 (stereo not drawn) [alpha-TOCHOPHERYL ACETATE] | 1.06 ± 0.085 | 1.02 ± 0.092 | 1.06 ± 0.014 | 1.12 ± 0.18 | 1.09 ± 0.057 |
| NC(=O)N/N=C/c1ccc([N+](=O)[O-])o1 | 0.894 ± 0.04 | 0.827 ± 0.13 | 0.9805 ± 0.0064 | 0.973 ± 0.11 | 1.08 ± 0.028 |
| COc1cc(N)c(Cl)cc1C(=O)NC1CCN(Cc2ccccc2)CC1 | 0.971 ± 0.026 | 0.883 ± 0.041 | 0.975 ± 0.0071 | 0.8815 ± 0.0021 | 0.998 ± 0.017 |
